Among the data in PubChem BioAssay are activation and outcome values, retold here.

Assay [1] concerns TRPC4 beta (transient receptor potential cation channel C4), mouse. Nature of the assay: activators of mouse TRPC4 channel, confirmation, cell-based, Fluo4 calcium, HEK293 TRPC4beta/mu-opioid, duplicates, 10 µM (AID 2426;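 active = fluorescence ratio normalized to control raised more than 50% in primary screen plus both repeat runs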;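 for activation: percent rise of integrated ratio over buffer wells lacking compound which define 0%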). The note with it: Fluo4 calcium fluorescence, at 10 µM; hits give high values.
Assay [2] has as its system transient receptor potential cation channel C4 beta (TRPC4), mouse. Kind of assay: activators of mouse TRPC4 channel, confirmation, cell-based, second round, Fluo4, HEK293 TRPC4beta/mu-opioid, 1 µM (AID 2461;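 active = primary screen active and over 50% activation in each of two duplicate runs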;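 for activation: 0% = wells without test compound as baseline of integrated fluorescence ratio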). Particulars: Fluo4 calcium fluorescence, at 1 µM; hits give high values.
For assay [3], the system named is TRPC4 (transient receptor potential cation channel C4 beta), mouse. Kind of assay: positive allosteric modulators of mouse TRPC4, confirmation, cell-based, second round, Fluo-4, HEK293 TRPC4beta/mu-opioid, 1 µM (AID 2554;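 active = primary screen hit whose fluorescence ratio, in both repeats, exceeds the weak agonist control mean by 3 SD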). The note with it: DAMGO EC20, Fluo-4 calcium flux, at 1 µM; hits give high values.
Assay [4] has as its system TRPC4 beta (transient receptor potential cation channel C4), mouse. Kind of assay: positive allosteric modulators of mouse TRPC4, confirmation, cell-based, Fluo-4, HEK293 TRPC4beta/mu-opioid (AID 2555;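 active = primary screen hit whose calcium fluorescence ratio, in both repeats, exceeds the weak agonist control mean by 3 SD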). The note with it: DAMGO EC20, Fluo-4 calcium flux, at 10 µM; hits give high values. Background: A change in cytosolic calcium serves as a functional read-out for many receptors and channels.

The target in assay [5] is Short transient receptor potential channel 4 (Mus musculus) (UniProt Q9QUQ5). Kind of assay: inhibitors of mouse TRPC4 channel, confirmation, cell-based, Fluo4, HEK293 TRPC4beta/mu-opioid (AID 2636;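 active = calcium signal cut by more than 3 SD below the full-agonist control yet still positive, in both repeats and the earlier primary screen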). The note with it: DAMGO, Fluo4 calcium flux, at 10 µM; hits give high values.
The target is the same in assay [6]. Kind of assay: inhibitors of mouse TRPC4 channel, confirmation, cell-based, second round, Fluo4, HEK293 TRPC4beta/mu-opioid, 1 µM (AID 2637;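 active = calcium signal ratio cut to more than 3 SD under the fully stimulated control mean yet still positive, in both repeats and the primary screen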). The note with it: Fluo4 calcium flux, DAMGO, at 1 µM; hits give high values.
Assay [7] has the same target. Nature of the assay: TRPC4 positive allosteric modulators, dose response, cell-based, HEK293 TRPC4/mu-opioid, Fluo-4 calcium, EC20 DAMGO (AID 434941;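 active = earlier screen potentiator hit that boosts the TRPC4 ion channel at some dose, with a dose response; inactive = no potentiation, no dose response, or not a prior hit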;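 note: calcium entry triggered by an EC20 dose of DAMGO at the co-expressed mu-opioid receptor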).
Assay [8] shares this target. Kind of assay: mouse TRPC4 channel inhibitors, dose response, cell-based, HEK293 TRPC4/mu-opioid, Fluo-4 calcium (AID 434942;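 active = primary screen inhibitor hit that blocks the TRPC4 channel at some tested dose, yielding a dose curve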).
For assay [9], the target named is Short transient receptor potential channel 6 (Mus musculus) (UniProt Q61143). Kind of assay: inhibition of mouse TRPC6 channel, confirmation, selectivity assay for TRPC4 inhibitor project, cell-based, HEK293, membrane potential dye, duplicate (AID 434948;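 active = active in primary screen and both duplicates, each dropping signal beyond three positive-control SD with fluorescence still positive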). Particulars: HEK293 TRPC6, membrane potential dye fluorescence, at 10 µM, stimulated with maximal-effect acetylcholine; hits give high values.

The target is the same in assay [10]. Kind of assay: activation of mouse TRPC6 channel, confirmation, selectivity assay for TRPC4 activator project, cell-based, HEK293, membrane potential dye, duplicate (AID 434950;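 active = membrane potential signal rise above negative control mean plus 3 SD in both duplicates, also active in the earlier TRPC4 screen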;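 for activation: 0% = buffer only wells and 100% = acetylcholine maximal-effect wells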). The note with it: HEK293 TRPC6, membrane potential fluorescence, at 10 µM; hits give high values.
For assay [11] the target is unchanged. Nature of the assay: TRPC6 potentiation by TRPC4 potentiator hits, confirmation, selectivity assay for TRPC4 potentiator project, HEK293 cells, membrane potential dye, duplicate (AID 434952;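 active = compound raising the membrane signal above positive-control mean plus 3 SD in both repeats, and a primary screen hit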). Particulars: HEK293 TRPC6, membrane potential dye fluorescence, at 10 µM, maximal acetylcholine added after compound; hits give high values.
Assay [12] concerns the target Short transient receptor potential channel 4 (Mus musculus) (UniProt Q9QUQ5). Kind of assay: calcium flux activators in TRPC4/5HT1a cells, counter-screen for TRPC4 activator project, cell-based, second counter screen, HEK293 TRPC4/5HT1a, Fluo-4 (AID 434977;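 active = calcium signal rise above buffer-control mean plus 5 SD in both duplicates, and also a hit in the primary screen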;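 for activation: plate controls were assay buffer for no effect and maximal serotonin response for full effect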). The note with it: Fluo-4 calcium flux, at 10 µM; hits give high values.
A short description of assay [13]: calcium flux inhibitors in TRPC4/5HT1a cells, confirmation, counter-screen for TRPC4 inhibitor project, cell-based, second counter screen, HEK293 TRPC4/5HT1a, Fluo-4 (AID 434978;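 active = primary screen active whose calcium signal fell more than 3 SD beyond the full-serotonin control mean in both duplicate plates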;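 note: serotonin given first at submaximal then at maximal dose after compound preincubation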). The note with it: Fluo-4 calcium flux, at 10 µM, serotonin added to trigger calcium flux; hits give high values.
For assay [14], the system named is TRPC4 (mouse), co-expressed with 5HT1a in HEK293. Kind of assay: calcium flux potentiators in TRPC4/5HT1a cells, confirmation, counter-screen for TRPC4 potentiator project, cell-based, second counter screen, HEK293 TRPC4/5HT1a, Fluo-4 (AID 434979;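 active = signal rise over 3 SD above mean of control wells given weak agonist, in both repeats and first screen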). The note with it: Fluo-4 calcium flux, at 10 µM, serotonin added at its EC20 dose; hits give high values.
Assay [15] can be described thus: calcium flux activation in mu-opioid HEK293 cells, confirmation, counter-screen for TRPC4 activator project, cell-based, HEK293 mu-opioid receptor line (AID 449723).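 Note: counter screen cells carry the mu-opioid receptor alone and lack TRPC4.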 Particulars: Fluo-4 calcium fluorescence, at 10 µM; hits give high values.
Assay [16] is described as follows: calcium flux enhancement in mu-opioid HEK293 cells, confirmation, counter-screen for TRPC4 allosteric potentiator project, cell-based, HEK293 mu-opioid receptor line (AID 449724;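 active = calcium signal rise more than 3 SD above the low-dose agonist control mean, in both duplicate plates and the primary screen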;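 note: HEK293 cells carrying mu-opioid receptor only with no TRPC4 channel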). The note with it: Fluo-4 calcium flux, at 10 µM, compound added before EC20 DAMGO stimulus; hits give high values.

Each structure is given as a SMILES string. For part of these data: Results with a measured potency or affinity are listed apart. Calls of active or inactive are those of the source.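 Rule for the calls, unless noted: active = hit in primary screen, with calcium signal over 5 SD above buffer well mean in both duplicates; inactive = the rest.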

Chain of Short transient receptor potential channel 4 (Mus musculus) (Q9QUQ5 whole entry, looked up): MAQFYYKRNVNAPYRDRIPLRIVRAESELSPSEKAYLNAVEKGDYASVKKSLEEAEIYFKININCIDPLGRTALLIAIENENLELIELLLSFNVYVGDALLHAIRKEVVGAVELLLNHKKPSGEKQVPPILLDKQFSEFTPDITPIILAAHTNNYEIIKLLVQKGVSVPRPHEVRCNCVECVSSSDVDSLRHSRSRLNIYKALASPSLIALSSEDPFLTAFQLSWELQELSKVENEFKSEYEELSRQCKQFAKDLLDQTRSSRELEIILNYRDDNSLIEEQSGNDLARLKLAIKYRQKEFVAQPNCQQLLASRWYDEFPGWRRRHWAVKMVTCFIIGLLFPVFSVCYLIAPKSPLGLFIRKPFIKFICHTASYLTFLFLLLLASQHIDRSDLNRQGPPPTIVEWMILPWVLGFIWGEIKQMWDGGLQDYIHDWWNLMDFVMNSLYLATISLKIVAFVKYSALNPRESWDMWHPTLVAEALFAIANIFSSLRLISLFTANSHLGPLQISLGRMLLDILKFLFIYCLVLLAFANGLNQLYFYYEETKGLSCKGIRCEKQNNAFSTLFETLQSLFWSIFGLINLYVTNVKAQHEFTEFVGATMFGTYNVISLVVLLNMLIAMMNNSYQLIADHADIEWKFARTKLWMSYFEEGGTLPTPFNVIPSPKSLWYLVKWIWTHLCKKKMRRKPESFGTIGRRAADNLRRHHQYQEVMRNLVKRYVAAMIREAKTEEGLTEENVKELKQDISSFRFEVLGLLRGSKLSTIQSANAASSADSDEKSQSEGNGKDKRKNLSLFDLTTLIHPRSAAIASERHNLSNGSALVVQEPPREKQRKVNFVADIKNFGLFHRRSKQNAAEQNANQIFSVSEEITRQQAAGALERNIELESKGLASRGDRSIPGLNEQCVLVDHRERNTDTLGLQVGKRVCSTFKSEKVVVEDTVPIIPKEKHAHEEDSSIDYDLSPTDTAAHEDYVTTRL
Chain of Short transient receptor potential channel 6 (Mus musculus) (Q61143 whole entry, looked up): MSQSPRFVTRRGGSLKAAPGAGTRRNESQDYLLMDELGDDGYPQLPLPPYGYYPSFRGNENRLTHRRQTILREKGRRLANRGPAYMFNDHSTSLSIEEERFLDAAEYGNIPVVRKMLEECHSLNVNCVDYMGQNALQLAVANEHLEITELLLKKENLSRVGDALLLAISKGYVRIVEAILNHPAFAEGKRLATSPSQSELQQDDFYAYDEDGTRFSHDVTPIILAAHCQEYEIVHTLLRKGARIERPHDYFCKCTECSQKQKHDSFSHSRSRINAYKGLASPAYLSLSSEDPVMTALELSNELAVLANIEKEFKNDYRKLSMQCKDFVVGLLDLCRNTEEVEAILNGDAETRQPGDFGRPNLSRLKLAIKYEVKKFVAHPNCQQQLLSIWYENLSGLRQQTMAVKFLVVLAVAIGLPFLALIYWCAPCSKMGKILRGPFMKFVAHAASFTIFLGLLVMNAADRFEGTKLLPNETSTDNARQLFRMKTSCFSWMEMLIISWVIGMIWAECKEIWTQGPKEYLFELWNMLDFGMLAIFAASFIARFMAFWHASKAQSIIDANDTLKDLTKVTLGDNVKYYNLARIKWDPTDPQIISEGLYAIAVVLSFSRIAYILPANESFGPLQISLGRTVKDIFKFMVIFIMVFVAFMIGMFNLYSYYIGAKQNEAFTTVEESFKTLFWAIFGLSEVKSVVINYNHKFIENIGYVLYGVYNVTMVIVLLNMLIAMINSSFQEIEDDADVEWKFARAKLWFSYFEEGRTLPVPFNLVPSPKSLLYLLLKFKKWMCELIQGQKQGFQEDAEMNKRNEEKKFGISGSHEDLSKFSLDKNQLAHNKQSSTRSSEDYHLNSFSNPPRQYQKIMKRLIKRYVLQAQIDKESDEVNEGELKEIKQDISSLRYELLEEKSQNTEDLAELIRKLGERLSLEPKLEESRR

Take `Cc1ccn(CC(=O)NC2CCCN(Cc3ccc(CC(C)C)cc3)C2)n1` (stereo not given): the activation is 170% (active) in [1], 61% (active) in assay [10] and 50.5% (active) in assay [12]. Also, the outcome in assay [2], in [3], in [4], in assay [5], in assay [6] and in assay [7] was inactive. In addition, the outcome in [8], in assay [9], in assay [11], in [13], in assay [14] and in assay [15] was inactive. Also, the result in assay [16] was inactive.
Consider `CCN1CCN(c2ccc(S(=O)(=O)N3CCOCC3)cc2NC(=O)c2ccccc2OC(F)F)CC1`, for which the activation is 204% (active) in [1], 136% (active) in assay [2] and 77.8% (active) in assay [12]. For the same molecule, the result in assay [3], in [4], in assay [5], in [6], in assay [7] and in [8] was inactive. For the same molecule, the call in assay [9], in [10], in [11], in assay [13], in assay [14] and in assay [15] was inactive. In addition, the result in [16] was inactive.
For the molecule `CN(C)c1ccc(-c2sc(Nc3ccccc3)n[n+]2-c2ccc(F)cc2)cc1`, the activation in assay [1] is 406% (active); in assay [10] it was 45% (active); in assay [12], 10.7% (active); in assay [15], 274% (active). In addition, the result in assay [2], in [3], in assay [4], in assay [5], in assay [6] and in assay [7] was inactive. For the same molecule, the outcome in assay [8], in [9], in assay [11], in assay [13], in assay [14] and in assay [16] was inactive.
As for `O=C(N/N=C/c1ccco1)C1COc2ccccc2O1` (stereo not given), the figures for the activation in [1] and in assay [12] were 80% (active) and 27.3% (active), respectively. The outcome in assay [2], in assay [3], in assay [4], in assay [5], in [6] and in assay [7] was inactive. Besides, the outcome in assay [8], in assay [9], in assay [10], in assay [11], in assay [13] and in assay [14] was inactive. Further, the result in assay [15] and in assay [16] was inactive.
As for `CN1CCN(c2ccc(NC(=O)COc3cccc4ccccc34)cc2)CC1`, in [1], the activation is 135% (active). Also, the outcome in assay [2], in assay [3], in assay [4], in [5], in assay [6] and in assay [7] was inactive. Besides, the result in assay [8], in [9], in assay [10], in assay [11], in assay [12] and in assay [13] was inactive. Also, the result in [14], in assay [15] and in assay [16] was inactive.
Regarding `Cc1noc(C)c1CCC(=O)NC1CCCN(Cc2ccc(CC(C)C)cc2)C1` (stereo not given), the activation in assay [1] was 75% (active); in [10], 46% (active); in assay [12], 20.6% (active). For the same molecule, the outcome in assay [2], in assay [3], in assay [4], in assay [5], in assay [6] and in [7] was inactive. In addition, the result in assay [8], in assay [9], in [11], in [13], in [14] and in assay [15] was inactive. In addition, the result in [16] was inactive.
On to `COc1ccc(F)cc1CN1CCN(C(=O)CCC(=O)Nc2nnc(C(C)C)s2)CC1`, for which the result in [1], in assay [2], in assay [3], in [4], in [5] and in assay [6] was inactive. Besides, the result in [7], in [8], in assay [9], in assay [11], in assay [12] and in assay [13] was inactive. For the same molecule, the result in [14], in assay [15] and in assay [16] was inactive. Further, the activation in [10] was 41.5% (active).
For `Clc1cccc(OCCN2CCNCC2)c1`, the activation in assay [1] is 66% (active); in assay [2] it was 54% (active); in assay [12] it was 31.1% (active). The outcome in assay [3], in [4], in assay [5], in assay [6], in assay [7] and in assay [8] was inactive. Besides, the call in assay [9], in assay [10], in assay [11], in assay [13], in [14] and in assay [15] was inactive. In [16], the result was inactive.
Regarding `CCOc1ccccc1N(CC(=O)N1CCOCC1)S(=O)(=O)c1ccc(SC)cc1`, the activation was 164% (active) in assay [1], 89% (active) in assay [10], 134% (active) in [12] and 111% (active) in assay [15]. Moreover, the outcome in assay [2], in assay [3], in assay [4], in assay [5], in assay [6] and in assay [7] was inactive. Further, the result in assay [8], in [9], in assay [11], in assay [13], in [14] and in assay [16] was inactive.
On to `O=C(O)C1C2C=CC(C2)C1C(=O)N1CCN(C/C=C/c2ccccc2)CC1` (stereo not given), for which the activation in assay [1] was 71% (active); in assay [10], 26% (active); in [12], 12.8% (active). Moreover, the outcome in assay [2], in [3], in assay [4], in assay [5], in [6] and in [7] was inactive. Further, the result in [8], in [9], in assay [11], in assay [13], in assay [14] and in assay [15] was inactive. Moreover, the outcome in assay [16] was inactive.
Take `COc1ccc(C(CNC(=O)c2ccc3c(c2)OCCO3)N(C)C)cc1` (stereo not given): the activation was 153% (active) in assay [1], 123% (active) in [2] and 49% (active) in assay [10]. The outcome in [3], in assay [4], in assay [5], in assay [6], in [7] and in assay [8] was inactive. Also, the result in assay [9], in [11], in [12], in [13], in assay [14] and in assay [15] was inactive. Besides, the outcome in [16] was inactive.
Turning to `COc1ccc(-n2c3c(cc(C(=O)NNc4ccccc4)c2=O)C(=O)CC(C)(C)C3)cc1`, the activation in [1] is 104% (active). For the same molecule, the outcome in [2], in assay [3], in [4], in assay [5], in assay [6] and in assay [7] was inactive. In addition, the result in assay [8], in assay [9], in [10], in assay [11], in assay [12] and in [13] was inactive. For the same molecule, the outcome in assay [14], in assay [15] and in assay [16] was inactive.
Turning to `CN(C)C(CNc1ccc(C(F)(F)F)cn1)c1ccccc1` (stereo not given), the activation in assay [1] is 135% (active); in [10] it was 32% (active); in assay [12], 5.53% (active). Moreover, the result in [2], in assay [3], in assay [4], in assay [5], in assay [6] and in assay [7] was inactive. Besides, the result in assay [8], in [9], in [11], in [13], in assay [14] and in assay [15] was inactive. For the same molecule, in assay [16], the result was inactive.
On to `Cc1sc2ncnc(NCC(c3ccccc3)N(C)C)c2c1C` (stereo not given), for which the activation in [1] is 245% (active); in [2], 120% (active); in [12], 49% (active). Moreover, the result in assay [3], in [4], in [5], in assay [6], in assay [7] and in [8] was inactive. Moreover, the molecule was classed as inactive in [9], in assay [10], in assay [11], in [13], in assay [14] and in assay [15]. Also, the outcome in assay [16] was inactive.
Turning to `CCc1ccc(C(=O)c2cnc3ccc(OC)cc3c2N2CCN(CC)CC2)cc1`, the activation in [1] was 283% (active). The result in [2], in [3], in [4], in assay [5], in [6] and in [7] was inactive. In addition, the result in assay [8], in assay [9], in assay [10], in [11], in [12] and in [13] was inactive. For the same molecule, the outcome in assay [14], in assay [15] and in [16] was inactive.
